Results reported in paper PMC11006913.

Legend:
Experiment in all cases: PBM; 200 nM protein, PBS
Details in all cases: dsDNA, one strand shown
VENTX = molecular target: T1, VENTX (Homo sapiens, UniProt O95231 78-163, R121Q)
T1 sequence: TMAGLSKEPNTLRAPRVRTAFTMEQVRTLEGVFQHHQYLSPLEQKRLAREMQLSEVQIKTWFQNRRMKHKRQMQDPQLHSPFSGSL

HOXA4 [1] = molecular target: HOXA4 (Homo sapiens, UniProt Q00056 201-287, W262R)
HOXA7 [2] = molecular target: HOXA7 (Homo sapiens, UniProt P31268 116-202)
ALX4 [3] = molecular target: ALX4 (Homo sapiens, UniProt Q9H161 200-286)
PRRX1 [4] = molecular target: PRRX1 (Homo sapiens, UniProt P54821 80-166, F113S)
HOXB6 [5] = molecular target: HOXB6 (Homo sapiens, UniProt P17509 132-218, K202E)
ALX4 [6] = molecular target: ALX4 (Homo sapiens, UniProt Q9H161 200-286, Q225E)
HOXA2 = HOXA2 (Homo sapiens, UniProt O43364 129-215, R185T)
HOXA4 [7] = molecular target: HOXA4 (Homo sapiens, UniProt Q00056 201-287, R217L)
MSX2 [8] = molecular target: MSX2 (Homo sapiens, UniProt P35548 130-214, R199I)
HOXA4 [9] = molecular target: HOXA4 (Homo sapiens, UniProt Q00056 201-287)
MSX2 [10] = molecular target: MSX2 (Homo sapiens, UniProt P35548 130-214)
VAX1 [11] = molecular target: VAX1 (Homo sapiens, UniProt Q5SQQ9 86-172)
MSX2 [12] = molecular target: MSX2 (Homo sapiens, UniProt P35548 130-214, F161Y)
VAX1 [13] = molecular target: VAX1 (Homo sapiens, UniProt Q5SQQ9 86-172, T142I)
HOXA7 [14] = molecular target: HOXA7 (Homo sapiens, UniProt P31268 116-202, W177C)
HOXA4 [15] = molecular target: HOXA4 (Homo sapiens, UniProt Q00056 201-287, W262F)
PRRX1 [16] = molecular target: PRRX1 (Homo sapiens, UniProt P54821 80-166)
VAX1 [17] = molecular target: VAX1 (Homo sapiens, UniProt Q5SQQ9 86-172, K157R)
HOXB6 [18] = molecular target: HOXB6 (Homo sapiens, UniProt P17509 132-218)
Sequence of HOXB6 (Homo sapiens, UniProt P17509 132-218) (P17509 132-218): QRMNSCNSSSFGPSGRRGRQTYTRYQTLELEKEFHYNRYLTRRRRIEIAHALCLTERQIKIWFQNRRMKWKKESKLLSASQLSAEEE

Sequence of VAX1 (Homo sapiens, UniProt Q5SQQ9 86-172) (Q5SQQ9 86-172): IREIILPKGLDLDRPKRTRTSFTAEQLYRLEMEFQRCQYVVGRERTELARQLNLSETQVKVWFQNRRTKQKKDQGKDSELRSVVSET
Sequence of VAX1 (Homo sapiens, UniProt Q5SQQ9 86-172, T142I) (Q5SQQ9 86-172 T142I): as the sequence (Q5SQQ9 86-172) above, with T57I counted along it
Sequence of HOXA7 (Homo sapiens, UniProt P31268 116-202) (P31268 116-202): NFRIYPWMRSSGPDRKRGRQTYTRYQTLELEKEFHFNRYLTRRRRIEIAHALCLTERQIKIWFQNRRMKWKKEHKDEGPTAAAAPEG
Sequence of HOXB6 (Homo sapiens, UniProt P17509 132-218, K202E) (P17509 132-218 K202E): as the sequence (P17509 132-218) above, with K71E counted along it
Sequence of HOXA2 (O43364 129-215 R185T): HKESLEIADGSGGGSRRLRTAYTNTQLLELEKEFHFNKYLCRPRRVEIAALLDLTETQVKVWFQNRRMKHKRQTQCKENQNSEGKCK
Sequence of PRRX1 (Homo sapiens, UniProt P54821 80-166) (P54821 80-166): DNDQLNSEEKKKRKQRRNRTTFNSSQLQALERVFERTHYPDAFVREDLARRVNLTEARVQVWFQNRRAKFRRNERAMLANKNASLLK
Sequence of MSX2 (Homo sapiens, UniProt P35548 130-214, F161Y) (P35548 130-214 F161Y): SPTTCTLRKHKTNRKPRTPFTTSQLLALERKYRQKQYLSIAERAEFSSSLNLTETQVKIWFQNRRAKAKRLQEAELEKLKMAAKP
Sequence of HOXA4 (Homo sapiens, UniProt Q00056 201-287, R217L) (Q00056 201-287 R217L): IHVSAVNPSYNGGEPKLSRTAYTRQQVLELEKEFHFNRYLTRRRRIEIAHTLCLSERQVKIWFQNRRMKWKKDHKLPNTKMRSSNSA
Sequence of HOXA4 (Homo sapiens, UniProt Q00056 201-287, W262R) (Q00056 201-287 W262R): as the sequence (Q00056 201-287 R217L) above, with L17R, W62R counted along it
Sequence of MSX2 (Homo sapiens, UniProt P35548 130-214) (P35548 130-214): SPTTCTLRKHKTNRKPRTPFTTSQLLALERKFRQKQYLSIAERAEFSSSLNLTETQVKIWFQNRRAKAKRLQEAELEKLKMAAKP
Sequence of ALX4 (Homo sapiens, UniProt Q9H161 200-286, Q225E) (Q9H161 200-286 Q225E): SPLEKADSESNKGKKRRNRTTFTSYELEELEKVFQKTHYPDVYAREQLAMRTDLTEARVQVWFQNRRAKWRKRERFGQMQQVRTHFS
Sequence of HOXA4 (Homo sapiens, UniProt Q00056 201-287, W262F) (Q00056 201-287 W262F): as the sequence (Q00056 201-287 R217L) above, with L17R, W62F counted along it
Sequence of HOXA7 (Homo sapiens, UniProt P31268 116-202, W177C) (P31268 116-202 W177C): as the sequence (P31268 116-202) above, with W62C counted along it
Sequence of HOXA4 (Homo sapiens, UniProt Q00056 201-287) (Q00056 201-287): as the sequence (Q00056 201-287 R217L) above, with L17R counted along it
Sequence of ALX4 (Homo sapiens, UniProt Q9H161 200-286) (Q9H161 200-286): as the sequence (Q9H161 200-286 Q225E) above, with E26Q counted along it
Sequence of MSX2 (Homo sapiens, UniProt P35548 130-214, R199I) (P35548 130-214 R199I): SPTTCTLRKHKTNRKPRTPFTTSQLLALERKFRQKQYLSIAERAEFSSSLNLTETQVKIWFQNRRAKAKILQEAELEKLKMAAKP
Sequence of PRRX1 (Homo sapiens, UniProt P54821 80-166, F113S) (P54821 80-166 F113S): as the sequence (P54821 80-166) above, with F34S counted along it
Sequence of VAX1 (Homo sapiens, UniProt Q5SQQ9 86-172, K157R) (Q5SQQ9 86-172 K157R): as the sequence (Q5SQQ9 86-172) above, with K72R counted along it

Sequence	binding signal (VENTX)	binding signal (HOXA4 [1])	binding signal (HOXA7 [2])	binding signal (ALX4 [3])	binding signal (PRRX1 [4])	binding signal (HOXB6 [5])	binding signal (ALX4 [6])	binding signal (HOXA2)	binding signal (HOXA4 [7])	binding signal (MSX2 [8])	binding signal (HOXA4 [9])	binding signal (MSX2 [10])	binding signal (VAX1 [11])	binding signal (MSX2 [12])	binding signal (VAX1 [13])	binding signal (HOXA7 [14])	binding signal (HOXA4 [15])	binding signal (PRRX1 [16])	binding signal (VAX1 [17])	binding signal (HOXB6 [18])
AATTAATT	12.1 upbm affinity estimate (log intensity, higher = more binding, comparable within an allelic series)	10.8 upbm affinity estimate (log intensity, higher = more binding, comparable within an allelic series)	11.9 upbm affinity estimate (log intensity, higher = more binding, comparable within an allelic series)	14.7 upbm affinity estimate (log intensity, higher = more binding, comparable within an allelic series)	11.8 upbm affinity estimate (log intensity, higher = more binding, comparable within an allelic series)	10.2 upbm affinity estimate (log intensity, higher = more binding, comparable within an allelic series)	14.3 upbm affinity estimate (log intensity, higher = more binding, comparable within an allelic series)	13.4 upbm affinity estimate (log intensity, higher = more binding, comparable within an allelic series)	12.8 upbm affinity estimate (log intensity, higher = more binding, comparable within an allelic series)	13.3 upbm affinity estimate (log intensity, higher = more binding, comparable within an allelic series)	14 upbm affinity estimate (log intensity, higher = more binding, comparable within an allelic series)	14.1 upbm affinity estimate (log intensity, higher = more binding, comparable within an allelic series)	13.3 upbm affinity estimate (log intensity, higher = more binding, comparable within an allelic series)	13.8 upbm affinity estimate (log intensity, higher = more binding, comparable within an allelic series)	13.2 upbm affinity estimate (log intensity, higher = more binding, comparable within an allelic series)	8.91 upbm affinity estimate (log intensity, higher = more binding, comparable within an allelic series)	12.2 upbm affinity estimate (log intensity, higher = more binding, comparable within an allelic series)	13.6 upbm affinity estimate (log intensity, higher = more binding, comparable within an allelic series)	13.1 upbm affinity estimate (log intensity, higher = more binding, comparable within an allelic series)	12.4 upbm affinity estimate (log intensity, higher = more binding, comparable within an allelic series)
CTAATTAA	12.7 upbm affinity estimate (log intensity, higher = more binding, comparable within an allelic series)	11 upbm affinity estimate (log intensity, higher = more binding, comparable within an allelic series)	11.9 upbm affinity estimate (log intensity, higher = more binding, comparable within an allelic series)	14.4 upbm affinity estimate (log intensity, higher = more binding, comparable within an allelic series)	12.1 upbm affinity estimate (log intensity, higher = more binding, comparable within an allelic series)	10.1 upbm affinity estimate (log intensity, higher = more binding, comparable within an allelic series)	14.4 upbm affinity estimate (log intensity, higher = more binding, comparable within an allelic series)	13.8 upbm affinity estimate (log intensity, higher = more binding, comparable within an allelic series)	12.9 upbm affinity estimate (log intensity, higher = more binding, comparable within an allelic series)	13.3 upbm affinity estimate (log intensity, higher = more binding, comparable within an allelic series)	14.2 upbm affinity estimate (log intensity, higher = more binding, comparable within an allelic series)	14.1 upbm affinity estimate (log intensity, higher = more binding, comparable within an allelic series)	13.7 upbm affinity estimate (log intensity, higher = more binding, comparable within an allelic series)	13.7 upbm affinity estimate (log intensity, higher = more binding, comparable within an allelic series)	13.8 upbm affinity estimate (log intensity, higher = more binding, comparable within an allelic series)	8.82 upbm affinity estimate (log intensity, higher = more binding, comparable within an allelic series)	12.7 upbm affinity estimate (log intensity, higher = more binding, comparable within an allelic series)	13.7 upbm affinity estimate (log intensity, higher = more binding, comparable within an allelic series)	13.8 upbm affinity estimate (log intensity, higher = more binding, comparable within an allelic series)	12.2 upbm affinity estimate (log intensity, higher = more binding, comparable within an allelic series)
TTAATTAA	12.4 upbm affinity estimate (log intensity, higher = more binding, comparable within an allelic series)	11 upbm affinity estimate (log intensity, higher = more binding, comparable within an allelic series)	12.2 upbm affinity estimate (log intensity, higher = more binding, comparable within an allelic series)	14.7 upbm affinity estimate (log intensity, higher = more binding, comparable within an allelic series)	12.1 upbm affinity estimate (log intensity, higher = more binding, comparable within an allelic series)	10.3 upbm affinity estimate (log intensity, higher = more binding, comparable within an allelic series)	14.7 upbm affinity estimate (log intensity, higher = more binding, comparable within an allelic series)	13.7 upbm affinity estimate (log intensity, higher = more binding, comparable within an allelic series)	13.2 upbm affinity estimate (log intensity, higher = more binding, comparable within an allelic series)	13.1 upbm affinity estimate (log intensity, higher = more binding, comparable within an allelic series)	14.3 upbm affinity estimate (log intensity, higher = more binding, comparable within an allelic series)	13.9 upbm affinity estimate (log intensity, higher = more binding, comparable within an allelic series)	13.6 upbm affinity estimate (log intensity, higher = more binding, comparable within an allelic series)	13.5 upbm affinity estimate (log intensity, higher = more binding, comparable within an allelic series)	13.6 upbm affinity estimate (log intensity, higher = more binding, comparable within an allelic series)	8.85 upbm affinity estimate (log intensity, higher = more binding, comparable within an allelic series)	13.1 upbm affinity estimate (log intensity, higher = more binding, comparable within an allelic series)	13.7 upbm affinity estimate (log intensity, higher = more binding, comparable within an allelic series)	13.5 upbm affinity estimate (log intensity, higher = more binding, comparable within an allelic series)	12.5 upbm affinity estimate (log intensity, higher = more binding, comparable within an allelic series)
GATAATTA	12.5 upbm affinity estimate (log intensity, higher = more binding, comparable within an allelic series)	11 upbm affinity estimate (log intensity, higher = more binding, comparable within an allelic series)	12.2 upbm affinity estimate (log intensity, higher = more binding, comparable within an allelic series)	14.4 upbm affinity estimate (log intensity, higher = more binding, comparable within an allelic series)	12 upbm affinity estimate (log intensity, higher = more binding, comparable within an allelic series)	10.2 upbm affinity estimate (log intensity, higher = more binding, comparable within an allelic series)	14.1 upbm affinity estimate (log intensity, higher = more binding, comparable within an allelic series)	13.9 upbm affinity estimate (log intensity, higher = more binding, comparable within an allelic series)	13.1 upbm affinity estimate (log intensity, higher = more binding, comparable within an allelic series)	13.3 upbm affinity estimate (log intensity, higher = more binding, comparable within an allelic series)	14.3 upbm affinity estimate (log intensity, higher = more binding, comparable within an allelic series)	14.1 upbm affinity estimate (log intensity, higher = more binding, comparable within an allelic series)	13.7 upbm affinity estimate (log intensity, higher = more binding, comparable within an allelic series)	13.7 upbm affinity estimate (log intensity, higher = more binding, comparable within an allelic series)	13.8 upbm affinity estimate (log intensity, higher = more binding, comparable within an allelic series)	9.01 upbm affinity estimate (log intensity, higher = more binding, comparable within an allelic series)	12.6 upbm affinity estimate (log intensity, higher = more binding, comparable within an allelic series)	13.7 upbm affinity estimate (log intensity, higher = more binding, comparable within an allelic series)	13.7 upbm affinity estimate (log intensity, higher = more binding, comparable within an allelic series)	12.5 upbm affinity estimate (log intensity, higher = more binding, comparable within an allelic series)
